In all, about 13,000 compounds went through this assay and about 3,200 (25%) showed an effect of 50% or more. This is one part of the list.
Test system: P. falciparum stage V gametocytes
Set-up: BacTiter-Glo ATP luminescence viability of purified stage V gametocytes in 384-well plates, per cent inhibition versus DMSO
Details: 48 h, 5 µM; inhibitor

SMILES | % Inhibition [%]
Cn1nc(-c2ccc(S(=O)(=O)N3CCC(CN4CCC(c5c[nH]c6ccccc56)CC4)CC3)s2)cc1C(F)(F)F [TCMDC-140171] | 114.8
CC(C)c1ccc(CN2CCC(NC(=O)c3ccc(-c4ccccc4F)s3)CC2)cc1 [TCMDC-134345] | -26.31
CN(C(=O)Nc1ccc(C(F)(F)F)cc1)C1CCN(CCCCCNC(=O)/C=C/c2ccc(Cl)c(Cl)c2)CC1 [TCMDC-139524] | 54.85
CC[C@H]1CN2CC[C@H]1C[C@H]2[C@H](O)c1cc(N2CCCC(C(=O)N(CC)CC)C2)nc2ccc(OC)cc12 (stereo partly drawn) [TCMDC-141434] | 46.24
CN(C)CC1CCCN1Cc1ccccc1-c1cnn(C)c(=O)c1Oc1ccccc1F (stereo not drawn) [TCMDC-135099] | 9.933
COc1ccc(-c2ccc(NC(=O)c3ccc(C#N)cc3)cc2)cc1CN1CCCC1 [TCMDC-132519] | 46.41
Cc1nc(N)nc(N)c1-c1cccc(Cl)c1 [TCMDC-137375] | 13.21
O=C(Nc1ccc(Br)cc1)c1cc(Br)ccc1NS(=O)(=O)c1ccc(C(F)(F)F)cc1 [TCMDC-139752] | 29.13
CCc1nc(N)nc(N)c1-c1ccc2c(c1)CCCC2 [TCMDC-137366] | 1.403
O=C(NCC1Cc2cc(Oc3ccccc3)ccc2O1)c1ccc([N+](=O)[O-])o1 (stereo not drawn) [TCMDC-124802] | 28.95
CCNCc1ccc(-c2cccc(-c3nc4ccccc4[nH]3)c2)cc1 [TCMDC-132568] | 85.38
CCOC(=O)c1ccc(NC(=O)Nc2cccc(-c3cccc(-c4nc5ccc(F)cc5[nH]4)c3)c2)cc1 [TCMDC-133268] | -1.066
CC(C)CNCc1cccc(-c2cccc(CNC3CCN(Cc4ccccc4)CC3)c2)c1 [TCMDC-140479] | 106.4
CC(=O)Nc1ccc(CN(Cc2ccc(OC(C)(C)C)cc2)Cc2ccc3c(c2)OCCO3)cc1 [TCMDC-136616] | -22.37
O=C(Nc1cccc(-c2ccc(CN3CCCC3)cc2)c1)c1cccc(F)c1 [TCMDC-132647] | 5.119
CC1(C)N=C(N)N=C(N)N1c1ccc([N+](=O)[O-])cc1 [TCMDC-124128] | 35.22
Cc1cccc2[nH]c(-c3ccc(-c4cccc(NC(=O)NCc5ccccc5)c4)cc3)nc12 [TCMDC-133162] | -12.85
CCCNCc1ccc(-c2ccc(CN(CCOC)C(=O)c3ccc([N+](=O)[O-])c(C)c3)cc2)nc1 [TCMDC-141544] | 54.62
O=C(Nc1cccc(-c2ccc(CN3CCCC3)cc2)c1)c1cccc(Cl)c1 [TCMDC-132643] | 24.88
O=C(NC1CCN(CCN2CCc3ccccc3CC2)CC1)c1ccc(-c2ccc(C(F)(F)F)cc2)cc1 [TCMDC-138831] | -7.885
CCCc1c(C(=O)Nc2ccc3c(c2)CCN(C2CCC2)CC3)cnn1-c1ccc(Cl)cc1 [TCMDC-136081] | 40.23

SMILES | % Inhibition [%]
Cc1cc(-c2ccc3c(c2)CCN(CCC2CCC(NC(=O)/C=C/c4cccc(F)c4)CC2)CC3)on1 (stereo not drawn) [TCMDC-139973] | -71.57
O=C(NCCN1CCOCC1)c1ccc(N2CCC(Oc3ccc4ccccc4c3)CC2)nc1 [TCMDC-134400] | 19.81
COc1cccc(NC(=O)NCCNc2ccnc(Nc3ccc(F)cc3)n2)c1 [TCMDC-133639] | -6.43
CNCCNCc1cccc(-c2ccc(-c3nc4ccccc4[nH]3)cc2)c1 [TCMDC-132839] | 24.41
COc1cc(-c2cc(-c3ccc(OCCN(C)C)cc3)[nH]c2-c2ccncc2)ccc1Cl [TCMDC-141251] | -2.677
FC(F)(F)c1ccc2[nH]c(-c3ccc(-c4cccc(CNCCN5CCNCC5)c4)cc3)nc2c1 [TCMDC-132864] | 103.8
COc1ccccc1N1CCN(Cc2c(NC(C)=O)sc(C)c2C)CC1 [TCMDC-124501] | -13.75
COc1ccc2nc(C)cc(NCc3cccc4ccccc34)c2c1.Cl [TCMDC-138974] | -17.8
COC(=O)c1ccc(CC(C)NCC(O)c2cccc(Br)c2)cc1 (stereo not drawn) [TCMDC-131437] | 10.23
O=C(O)C(F)(F)F.OCC1CCN(Cc2cccc(-c3ccc(-c4nc5cc(C(F)(F)F)ccc5[nH]4)s3)c2)CC1 [TCMDC-133126] | 5.885
Clc1ccc(CNCC2CCN(CC3CCCCC3)CC2)cc1Cl [TCMDC-139467] | -4.599
CCCCCCNC(=O)C1Cc2c([nH]c3ccc(F)cc23)C2(CCN(Cc3ccccc3)CC2)N1 (stereo not drawn) [TCMDC-141303] | 21.59
CCOC(=O)CCCc1cc(NC2CCN(C)CC2)nc(Nc2ccc(OC)cc2)n1 [TCMDC-134017] | -45.24
COc1ccc(CNc2cc(C)nc3sc4c(c23)CCC2(C4)OCCO2)cc1 [TCMDC-138981] | -1.212
CC(Oc1ccc(Cl)cc1)C(=O)N(C)C1CCN(CCCCCNC(=O)/C=C/c2ccc(Cl)c(Cl)c2)CC1 (stereo not drawn) [TCMDC-139989] | -40.26
CC(=O)N(C)c1cccc(C(=O)Nc2ccc(-c3cccc(-c4nc5ccc(C(F)(F)F)cc5[nH]4)c3)cc2)c1 [TCMDC-137070] | -32.74
CCOc1ccc2nc(C)cc(NN=Cc3ccccc3Cl)c2c1 [TCMDC-142090] | 95.12
O=C(C=Cc1ccc(C(=O)Nc2ccc(C3=NCCN3)cc2)cc1)Nc1ccc(C2=NCCN2)cc1 [TCMDC-137212] | 61.27
O=C(/C=C/c1ccc(Cl)c(Cl)c1)N1CCC(CNCc2cccc3cc[nH]c23)CC1 [TCMDC-134168] | -34.36
CC(C)(CN)c1cc(-c2ccc(Cl)c(O)c2)c(-c2ccncc2)o1 [TCMDC-141334] | -68.46
O=C(N[C@@H](Cc1ccccc1)C(=O)NC1CCCc2ccccc21)c1ccc(O)c(-c2ccc(Cl)c(Cl)c2)c1 (stereo partly drawn) [TCMDC-140868] | 35.62

SMILES | % Inhibition [%]
CC(=O)c1cccc(NC(=O)c2ccc(Cl)c(S(=O)(=O)N3CCc4ccccc43)c2)c1 [TCMDC-124431] | 4.693
COc1ccc(CN(C)CCCOc2ccc(NC(=O)c3cccc4c(=O)c5cccc(F)c5[nH]c34)cc2)cc1OC [TCMDC-131846] | 60.98
CC[C@H]1CN2CC[C@@H]1C[C@H]2[C@H](O)c1cc(N2CCC(O)(c3ccc(Cl)cc3)CC2)nc2ccc(OC)cc12 [TCMDC-141439] | 74.49
CC1(C)N=C(NC(=O)c2cc([N+](=O)[O-])cc([N+](=O)[O-])c2)N=C(N)N1OCc1cccc2ccccc12 [TCMDC-131584] | -17.03
CCN(CCCN1CCCCC1)c1cc(C)nc(Nc2cccc(OC(F)(F)F)c2)n1 [TCMDC-132429] | -20.04
CNCc1cccc2[nH]c(-c3ccc(Cc4cc(Cl)ccc4OCC(C)C)o3)nc12 [TCMDC-137044] | 60.59
COc1cccc(Cc2c(C)nc3nc(N)nc(N)c3c2C)c1 [TCMDC-137650] | 36.32
COCCNCc1ccc(-c2ccccc2CNC2CCN(Cc3ccccc3)CC2)cc1 [TCMDC-140471] | 43.38
C=C[C@H]1CN2CC[C@@H]1C[C@H]2[C@H](O)c1cc(-c2ccc(F)cc2)nc2ccc(OC)cc12 [TCMDC-141374] | 31.93
CCN(CC)S(=O)(=O)c1cc(-c2ccc(=O)n(CC(=O)c3ccc(C)cc3)n2)ccc1C [TCMDC-124707] | -20.12
CS(=O)(=O)CCNc1cc(N2CCc3ncnc(Nc4ccc(OCc5cccc(F)c5)c(Cl)c4)c3C2)ncn1 [TCMDC-135477] | 58.91
C=CCOC(=O)N1CCC(CNCc2cccc(-c3ccc(-c4nc5cc(C(F)(F)F)ccc5[nH]4)cc3)c2)C1.O=C(O)C(F)(F)F (stereo not drawn) [TCMDC-133042] | -7.537
CCC(CC)N1CCN(CC(=O)Nc2ccc([N+](=O)[O-])cc2C(=O)Nc2cccc(OC)c2)CC1 [TCMDC-123679] | -23.44
Cc1ccc(CNC(=O)c2cc3c(=O)n4ccccc4nc3n(CCCN3CCOCC3)c2=N)cc1 [TCMDC-125409] | 26.53
CC(C)CNCc1ccc(-c2cccc(CN(C(=O)NC3CCCCC3)C3CCN(Cc4ccccc4)CC3)c2)cc1 [TCMDC-140628] | 92.69
Cc1cccc2nc(-c3ccc(-c4ccc(CNCCCNS(C)(=O)=O)cc4)s3)[nH]c12.O=C(O)C(F)(F)F [TCMDC-133085] | 13.51
CC(=O)N(Cc1ccc(CC(C)NCCc2cccc(Cl)c2)cc1)Cc1ccc(CC(C)NCCc2cccc(Cl)c2)cc1 (stereo not drawn) [TCMDC-139678] | 112.1
O=C(C=Cc1ccc(Cl)c(Cl)c1)NCCCCCN1CCC(CCCNC(=O)C2CC2c2ccccc2)CC1 (stereo not drawn) [TCMDC-139572] | -16.95
COc1ccccc1CCN(C)CCN1CCC(NC(=O)c2ccc(-c3ccc(C(F)(F)F)cc3)cc2)CC1 [TCMDC-138797] | 43.57
Cn1cnc(CCNC(=O)c2ccc(-c3ccc(-c4nc5cc(F)ccc5[nH]4)cc3)cc2)c1 [TCMDC-132491] | 5.885
CCCC1CCNC(C(O)c2ccnc3ccc(OC)cc23)C1 (stereo not drawn) [TCMDC-138276] | 11.37
